The results in this text go back to PubChem BioAssay (NCATS).

Assay [1] is described as follows: Primary qHTS for Huh7 cytotoxicity: counterscreen for inhibitors of MERS-S pseudotyped particle cell entry (AID 1479147). Also: potency is read from the fitted curve at half-maximal effect.
Assay [2] in a line: Primary qHTS for Vero E6 cytotoxicity: counterscreen for inhibitors of SARS-S pseudo-typed particle cell entry (AID 1479150). A general note: qHTS replaces the single test concentration by a dilution series.
Assay [3] is described as follows: Cytotoxicity counterscreen for inhibitors of SARS-CoV-2 cell entry (AID 1645845). Also: nearly all actives have a fitted effect of over 50% in size. The essentials: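 48 h compound treatment (after 1 h preincubation), HEK293-ACE2 cells, 37 C/5% CO2; ATP luminescence endpoint; normalized to cell wells and media blanks.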
For orientation: The purpose of a counterscreen is to sort out artefacts and off-target activity.

Assay [4] can be described thus: Confirmatory qHTS for VERO E6 Cytotoxicity Assay: Counterscreen for SARS-CoV-2 CPE Assay (AID 1508605). Also: % is scaled to controls: 0 for no effect and ±100 for the full control effect; nearly all actives have a fitted effect of over 60% in size.
A short description of assay [5]: Primary qHTS for inhibitors of MERS-S pseudo-typed particle cell entry (AID 1479149). Also: nearly all actives have a fitted effect of over 60% in size. Also: potency is read from the fitted curve at half-maximal effect.
Assay [6] in a line: Primary qHTS to identify inhibitors of SARS-CoV-2 cell entry (AID 1645846). Also: nearly all actives have a fitted effect of over 45% in size. Also: potency is read from the fitted curve at half-maximal effect. The settings on record: activity change, negative = inhibition: at 57.1 µM (top of the series) unless noted. In outline:
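Inhibition of spike-mediated entry was scored in human ACE2-transfected Expi293F cells. Particles were MLV-pseudotyped with Wuhan-Hu-1 S carrying a 19-aa C-terminal deletion; signal was luciferase after two days, scaled between spike PP and fusion-protein-free PP.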

Assay [7] is described as follows: VSVG counterscreen qHTS to identify inhibitors of SARS-CoV-2 cell entry (AID 1645847). Also: potency is read from the fitted curve at half-maximal effect; nearly all actives have a fitted effect of over 65% in size. The essentials: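 Luminescence from a luciferase reporter, normalised to bald particle and VSV-G pseudotyped particle wells, is the read-out. Cells are HEK293 expressing human ACE2, exposed to compound 1 h before a 48 h particle infection at 37 °C.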
A short description of assay [8]: Confirmatory qHTS for activators (rescue) of SARS-CoV-2 Cytopathic Effect (CPE) (AID 1508606). Also: potency is read from the fitted curve at half-maximal effect; nearly all actives have a fitted effect of over 70% in size.
Assay [9] can be described thus: Primary qHTS for inhibitors of La Crosse Virus (LACV) - induced cell death in SH-SY5Y cells (AID 1508616; active = well fitted curve in the direction sought with a large enough effect; an effect the other way counts as inactive or inconclusive;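 also: top concentration of the series differs between compounds; 0% = infected DMSO wells and 100% = uninfected DMSO wells; higher means more rescue of cells from virus-induced death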). The essentials: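 Readout was luminescence from ATPLite 1step added after a 6-day LACV infection (0.01 MOI) of SH-SY5Y cells that had received pin-transferred compound 24 hr after seeding.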
In assay [10] the target is Calcium and integrin-binding protein 1 (Homo sapiens) (UniProt Q99828). Put plainly: Primary qHTS for Identification of Calcium Integrin Binding Protein 1 (CIB1) Competitor (AID 1508620; active = well fitted curve in the direction sought with a large enough effect; an effect the other way counts as inactive or inconclusive;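 also: GST tagged CIB1 binding a fluorescein labelled alphaIIb integrin peptide tracer; top concentration of the series differs between compounds; % is scaled to controls: 0 for no effect and ±100 for the full control effect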). In outline:
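CIB1-GST (1 uM final) and compound incubated 15 min at room temperature before adding FITC-alphaIIb peptide tracer (100 nM final). Competition for binding read by fluorescence polarization (ex 480, em 540) after another 15 min at room temperature.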

A short description of assay [11]: Primary qHTS for small molecule stabilizers of the endoplasmic reticulum resident proteome: Secreted ER Calcium Modulated Protein (SERCaMP) assay (AID 1508630; active = well fitted curve in the direction sought with a large enough effect; an effect the other way counts as inactive or inconclusive; also: % is scaled to controls: 0 for no effect and ±100 for the full control effect). The essentials: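 GLuc-SERCaMP-expressing SH-SY5Y cells, pretreated 16 h with compound, are challenged with thapsigargin to empty ER calcium stores; after 4 h, coelenterazine is added directly to the medium and luminescence is imaged.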

Assay [12] in a line: A High-Content qHTS Against Drug Library for the Identification of Small Molecules that Inhibit DYT1 Early Onset Primary Dystonia-Associated Cell Pathology (AID 1645839). The essentials: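 In this high-content image screen, delE TorsinA mislocalization in inducible Flp-In 293 cells is scored as %pathology, with cell count serving as the counterscreen. Compound exposure lasts 48 h under tetracycline induction in reduced-serum medium.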

In assay [13] the target is Cytochrome P450 2D6 (Homo sapiens) (UniProt P10635). Put plainly: Cytochrome P450 family 2 subfamily D member 6 (CYP2D6) small molecule antagonists: luciferase biochemical (cell-free) qHTS assay (AID 1645840; active = well fitted curve in the direction sought with a large enough effect in the repeat runs; an effect the other way counts as inactive or inconclusive; also: nearly all actives have a fitted effect of over 55% in size; also: potency is read from the fitted curve at half-maximal effect; as to activity change, negative = inhibition: % is scaled to controls: 0 for no effect and ±100 for the full control effect). In outline:
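P450-Glo luminescent screen: recombinant CYP2D6 enzyme–proluciferin substrate mix preincubated with compound 10 min at room temperature, then NADPH regeneration added for 1 h at room temperature. Detection reagent added for 20 min; luciferin light read as relative luminescence units.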

Assay [14] deals with Cytochrome P450 2C9 (Homo sapiens) (UniProt P11712). Description: Cytochrome P450 family 2 subfamily C member 9 (CYP2C9) small molecule antagonists: luciferase biochemical (cell-free) qHTS assay (AID 1645842; active = well fitted curve in the direction sought with a large enough effect in the repeat runs; an effect the other way counts as inactive or inconclusive; also: % is scaled to controls: 0 for no effect and ±100 for the full control effect; nearly all actives have a fitted effect of over 55% in size). In outline: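 Luminescence, after 20 min with luciferin detection reagent, reflected CYP2C9 turnover during a 1 h NADPH-driven reaction at 37C. Enzyme-substrate mix contained 0.4% bovine serum albumin and was preincubated with compound 10 min at room temperature.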
Sequence of Cytochrome P450 2C9 (Homo sapiens) (P11712 whole entry, looked up): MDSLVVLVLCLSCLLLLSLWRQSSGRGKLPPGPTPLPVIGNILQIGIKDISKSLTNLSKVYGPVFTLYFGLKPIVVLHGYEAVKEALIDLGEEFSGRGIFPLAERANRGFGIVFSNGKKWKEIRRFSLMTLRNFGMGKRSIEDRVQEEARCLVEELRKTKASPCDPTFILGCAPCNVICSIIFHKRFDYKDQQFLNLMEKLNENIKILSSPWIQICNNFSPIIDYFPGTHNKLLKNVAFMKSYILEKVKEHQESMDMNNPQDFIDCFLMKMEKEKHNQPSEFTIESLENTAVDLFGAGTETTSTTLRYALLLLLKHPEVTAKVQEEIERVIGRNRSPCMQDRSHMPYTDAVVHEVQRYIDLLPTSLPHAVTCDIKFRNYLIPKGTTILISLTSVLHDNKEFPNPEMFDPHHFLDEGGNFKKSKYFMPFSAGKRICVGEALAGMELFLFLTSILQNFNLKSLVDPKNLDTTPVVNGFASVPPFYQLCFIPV

A further assay addresses Papain (Carica papaya) (UniProt P00784). Put plainly: Primary qHTS assay for inhibitors of the protease papain (AID 1645873; active = well fitted curve in the direction sought with a large enough effect; an effect the other way counts as inactive or inconclusive;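 also: papain turnover of Z-FR-AMC read as the AMC fluorescence gain over 10 min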; also: potency is read from the fitted curve at half-maximal effect; as to activity change, negative = inhibition: % is scaled to controls: 0 for no effect and ±100 for the full control effect).

The structures appear in SMILES notation. Inconclusive results are not listed. Calls of active or inactive are those of the source. Unless noted, calls follow the shape of the full dose curve.

Sequence of Calcium and integrin-binding protein 1 (Homo sapiens) (Q99828 whole entry, looked up): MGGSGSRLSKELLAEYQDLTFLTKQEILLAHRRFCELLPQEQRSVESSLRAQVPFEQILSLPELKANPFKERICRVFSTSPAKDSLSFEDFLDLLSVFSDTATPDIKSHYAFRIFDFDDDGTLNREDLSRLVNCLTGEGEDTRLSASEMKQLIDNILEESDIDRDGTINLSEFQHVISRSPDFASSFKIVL
Sequence of Cytochrome P450 2D6 (Homo sapiens) (P10635 whole entry, looked up): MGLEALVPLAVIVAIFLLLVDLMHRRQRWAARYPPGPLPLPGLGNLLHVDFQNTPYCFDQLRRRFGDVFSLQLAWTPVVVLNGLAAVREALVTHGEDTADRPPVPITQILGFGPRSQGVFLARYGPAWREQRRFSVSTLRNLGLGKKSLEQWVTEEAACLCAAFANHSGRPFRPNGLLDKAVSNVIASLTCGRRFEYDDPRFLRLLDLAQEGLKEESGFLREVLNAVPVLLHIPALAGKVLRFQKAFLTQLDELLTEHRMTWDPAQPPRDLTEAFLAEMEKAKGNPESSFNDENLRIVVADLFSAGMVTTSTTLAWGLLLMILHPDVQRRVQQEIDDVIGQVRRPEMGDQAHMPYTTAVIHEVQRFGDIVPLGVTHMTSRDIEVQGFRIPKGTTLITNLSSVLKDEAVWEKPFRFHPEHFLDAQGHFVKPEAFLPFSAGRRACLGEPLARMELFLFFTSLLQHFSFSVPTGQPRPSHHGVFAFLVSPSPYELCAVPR
Sequence of Papain (Carica papaya) (P00784 whole entry, looked up): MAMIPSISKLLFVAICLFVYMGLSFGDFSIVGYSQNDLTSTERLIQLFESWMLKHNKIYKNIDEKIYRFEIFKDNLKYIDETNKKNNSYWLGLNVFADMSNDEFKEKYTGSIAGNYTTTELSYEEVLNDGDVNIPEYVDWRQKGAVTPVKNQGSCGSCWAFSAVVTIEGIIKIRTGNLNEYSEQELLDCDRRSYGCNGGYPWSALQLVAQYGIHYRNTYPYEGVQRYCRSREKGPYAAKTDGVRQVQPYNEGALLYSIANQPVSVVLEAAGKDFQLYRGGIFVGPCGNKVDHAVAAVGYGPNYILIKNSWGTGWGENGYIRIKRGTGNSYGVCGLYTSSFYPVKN

With `Cc1ccccc1C(OCCN(C)C)c1ccccc1` (stereo not drawn), the Potency entry in assay [1], in assay [2] and in assay [3] was “inactive” in each case.

Turning to `O=C1CCc2cc(OCCCCc3nnnn3C3CCCCC3)ccc2N1`, the Potency entry in [1] and in assay [2] was “inactive” throughout.

As for `CNCCCN1c2ccccc2CCc2ccccc21`, the Potency entry in [1], in assay [2], in assay [4] and in assay [3] was “inactive” throughout.

For `COc1cc2c(c(OC)c1OC)-c1ccc(OC)c(=O)cc1[C@@H](NC(C)=O)CC2`, the Potency result in [1] and in assay [5] was “inactive” in each case. The activity change, negative = inhibition in assay [6] was -76.4%.

As for `CN(C)CCC=C1c2ccccc2CCc2ccccc21`, the Potency entry in assay [1], in assay [2] and in assay [4] was “inactive” throughout. For the same molecule, in assay [6], the Potency is 20 µM (active).

For `CN1CCC(=C2c3ccccc3C=Cc3ccccc32)CC1`, the Potency entry in assay [1], in [2], in [4] and in [3] was “inactive” in each case. The activity change, negative = inhibition in [6] is -24.8%. Besides, the Potency in assay [7] is 0.192 µM (active).

Consider `CCN(CC)CCOC(=O)C1(C2CCCCC2)CCCCC1`, for which the Potency entry in assay [1], in assay [2] and in assay [3] was “inactive” in each case.

For the molecule `CN1CCN(C(c2ccccc2)c2ccccc2)CC1`, the Potency result in assay [1], in assay [2] and in assay [3] was “inactive” in each case.

As for `C=C[C@H]1CN2CC[C@H]1C[C@@H]2[C@@H](O)c1ccnc2ccc(OC)cc12`, the Potency entry in assay [1], in [2] and in assay [3] was “inactive” each time.

`OCCOCCN1CCN(C(c2ccccc2)c2ccc(Cl)cc2)CC1` (stereo not drawn): the Potency result in [1], in assay [2] and in [3] was “inactive” in each case.

As for `OC(CCN1CCCC1)(c1ccccc1)C1CCCCC1` (stereo not drawn), the Potency result in [1], in [2] and in assay [3] was “inactive” each time.

Turning to `Cc1ccc(O)c([C@H](CCN(C(C)C)C(C)C)c2ccccc2)c1`, the Potency entry in [1], in [2] and in assay [3] was “inactive” in each case.

Turning to `C[C@H]1c2cccc(O)c2C(O)=C2C(=O)[C@]3(O)C(O)=C(C(N)=O)C(=O)[C@@H](N(C)C)[C@@H]3[C@@H](O)[C@@H]21`, the Potency entry in [1], in assay [2] and in assay [3] was “inactive” in each case.

For the molecule `CN(C)CCCN1c2ccccc2Sc2ccc(Cl)cc21`, the Potency entry in assay [1], in [2] and in assay [3] was “inactive” in each case. Moreover, the figures for the Potency in assay [8] and in [7] were 11.2 µM (active) and 17.1 µM (active), respectively.

For the molecule `C#C[C@]1(O)CC[C@H]2[C@@H]3CCC4=Cc5oncc5C[C@]4(C)[C@H]3CC[C@@]21C`, the Potency result in assay [1] and in assay [2] was “inactive” each time.

`CCC(C)(C)C(=O)O[C@H]1C[C@@H](C)C=C2C=C[C@H](C)[C@H](CC[C@@H]3C[C@@H](O)CC(=O)O3)[C@H]21`: the Potency result in [1], in assay [5] and in assay [6] was “inactive” each time.

As for `CCN(CC)CCNC(=O)c1c(C)[nH]c(/C=C2\C(=O)Nc3ccc(F)cc32)c1C`, the Potency in [1] is 31.6 µM (active); in [5], 11.2 µM (active); in [6], 25.1 µM (active).

Take `CC(CN1c2ccccc2Sc2ccccc21)N(C)C` (stereo not drawn): the Potency result in assay [1], in assay [2], in [4] and in [3] was “inactive” in each case. For the same molecule, the Potency in assay [8] is 11.2 µM (active).

With `Cn1c(CCCC(=O)O)nc2cc(N(CCCl)CCCl)ccc21`, the Potency entry in assay [1], in assay [2], in assay [9], in [10], in assay [12] and in assay [13] was “inactive” throughout. The Potency result in assay [14] and in assay [3] was “inactive” each time. In [11], the outcome was inactive. For the same molecule, the Potency with Papain (Carica papaya) is 25.1 µM (active).

In the case of `CCN(CC)CCCC(C)Nc1ccnc2cc(Cl)ccc12` (stereo not drawn), the Potency entry in assay [1], in assay [2] and in [3] was “inactive” in each case.

As to `CC(=O)O[C@]1(C(C)=O)CC[C@H]2[C@@H]3C=C(Cl)C4=CC(=O)[C@@H]5C[C@@H]5[C@]4(C)[C@H]3CC[C@@]21C`, the Potency entry in [1], in [2] and in assay [3] was “inactive” each time.

For the molecule `COC(=O)[C@H]1[C@H]2C[C@@H]3c4[nH]c5cc(OC)ccc5c4CCN3C[C@H]2C[C@@H](OC(=O)c2cc(OC)c(OC)c(OC)c2)[C@@H]1OC`, the Potency result in assay [1], in assay [2], in [4] and in assay [3] was “inactive” throughout. In [8], the Potency was 10 µM (active). In addition, the activity change, negative = inhibition in assay [6] is -18.9%.

Consider `CN(C)CC/C=C1\c2ccccc2COc2ccccc21`, for which the Potency entry in assay [1], in assay [2] and in assay [3] was “inactive” each time.

`CCOC(=O)N1CCC(=C2c3ccc(Cl)cc3CCc3cccnc32)CC1`: the Potency entry in assay [1] and in [2] was “inactive” each time.

Turning to `CN(C)CCC=C1c2ccccc2C=Cc2ccccc21`, the Potency result in assay [1], in assay [2], in assay [4] and in [3] was “inactive” throughout. For the same molecule, in [6], the Potency was 14.1 µM (active).

Turning to `Cc1ccc(NC(=O)c2ccc(CN3CCN(C)CC3)cc2)cc1Nc1nccc(-c2cccnc2)n1`, the Potency entry in [1], in [2] and in assay [4] was “inactive” each time. Moreover, the results for the Potency in assay [8] and in assay [6] were 8.91 µM (active) and 35.5 µM (active), respectively.

As for `C#Cc1cccc(Nc2ncnc3cc(OCCOC)c(OCCOC)cc23)c1`, the Potency entry in assay [1], in assay [2] and in [3] was “inactive” in each case.

Consider `CN1CCC[C@@H]1CCO[C@](C)(c1ccccc1)c1ccc(Cl)cc1`, for which the Potency result in [4] was “inactive”.

As for `CNCC[C@H](Oc1cccc2ccccc12)c1cccs1`, the Potency entry in assay [4] was “inactive”.

As to `CC(CCc1ccccc1)NC(C)C(O)c1ccc(O)cc1` (stereo not drawn), the Potency result (in assay [9]; in assay [10]; in assay [14]; with Papain (Carica papaya)) was “inactive” each time. For the same molecule, the Potency in assay [13] was 195 nM (active).
